Data published in publication PMC4336329 (PLoS ONE, 2015).
Among all 310,000 compounds or so, about 14,000 (4.5%) showed an effect of 50% or more. The effect is printed as a negative number. This is one part of a sample in which strong results are shown more often than they occur.

Target: human ether-à-go-go-related gene (hERG) potassium channel (human, UniProt Q12809)
Test: primary screen, population patch clamp on CHO cells stably expressing hERG; higher = less effect of the substance
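Also: peak tail current of the secondary pulse compared with the same well before compound.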

Sequence of human ether-à-go-go-related gene (hERG) potassium channel (Q12809 whole entry, looked up): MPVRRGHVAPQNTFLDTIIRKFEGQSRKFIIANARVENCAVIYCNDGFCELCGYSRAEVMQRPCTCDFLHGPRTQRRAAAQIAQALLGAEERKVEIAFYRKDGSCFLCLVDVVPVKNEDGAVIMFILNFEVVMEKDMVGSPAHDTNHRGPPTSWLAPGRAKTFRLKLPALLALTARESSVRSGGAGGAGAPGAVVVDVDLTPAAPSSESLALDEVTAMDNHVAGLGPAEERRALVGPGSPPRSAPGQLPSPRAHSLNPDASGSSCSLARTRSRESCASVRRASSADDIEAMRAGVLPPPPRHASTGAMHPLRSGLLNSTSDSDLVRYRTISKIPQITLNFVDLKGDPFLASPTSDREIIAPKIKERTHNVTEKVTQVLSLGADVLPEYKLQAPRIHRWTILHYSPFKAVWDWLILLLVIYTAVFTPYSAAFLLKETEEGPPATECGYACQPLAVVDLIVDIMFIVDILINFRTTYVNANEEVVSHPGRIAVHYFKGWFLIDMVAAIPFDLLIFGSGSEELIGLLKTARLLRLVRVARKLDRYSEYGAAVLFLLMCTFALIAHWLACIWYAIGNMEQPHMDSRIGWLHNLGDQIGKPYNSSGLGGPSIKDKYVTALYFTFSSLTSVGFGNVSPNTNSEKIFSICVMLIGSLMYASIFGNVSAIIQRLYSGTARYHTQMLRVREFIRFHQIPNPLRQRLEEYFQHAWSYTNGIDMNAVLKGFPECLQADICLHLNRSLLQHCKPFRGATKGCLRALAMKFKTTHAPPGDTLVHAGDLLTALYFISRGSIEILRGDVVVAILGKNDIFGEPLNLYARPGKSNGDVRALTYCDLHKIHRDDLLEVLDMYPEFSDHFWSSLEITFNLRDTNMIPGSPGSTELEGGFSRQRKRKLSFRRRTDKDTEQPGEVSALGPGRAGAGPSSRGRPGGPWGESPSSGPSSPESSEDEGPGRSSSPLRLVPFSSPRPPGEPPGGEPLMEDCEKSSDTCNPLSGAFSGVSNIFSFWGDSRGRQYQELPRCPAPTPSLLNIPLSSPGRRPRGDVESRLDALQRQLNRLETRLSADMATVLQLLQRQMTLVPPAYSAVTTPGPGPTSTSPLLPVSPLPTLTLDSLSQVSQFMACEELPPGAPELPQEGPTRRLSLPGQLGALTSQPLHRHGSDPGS

Row | Compound | hERG current change (%, negative = inhibition) at 10uM
1 | CCN(CC(=O)NCc1cccs1)C(=O)c1cccc(S(=O)(=O)N2CCc3ccccc32)c1 | -71.3%
2 | COc1ccc(-c2nc(SC(CC(=O)NCc3ccccc3)c3ccc(OC)c(OC)c3)n[nH]2)cc1 (centres unmarked) | -0.421%
3 | C=CCn1c(=N)c(C(=O)NCCCOC)cc2c(=O)n3cc(C)ccc3nc21 | -57.3%
4 | CN(Cc1ccccc1)c1nc2c(c(=O)[nH]c(=O)n2C)n1CCCc1ccccc1 | -51.8%
5 | CCn1cc(C(=O)O)c(=O)c2cc(F)c(N3CCN(S(=O)(=O)c4ccc(NC(=O)OC)cc4)CC3)cc21 | 21.8%
6 | CCN1CCN(c2ccccc2NC(=O)C(C)Oc2ccc(C(C)=O)cc2)CC1 (centres unmarked) | -51.6%
7 | Cc1ccc(N2CCN(C(=O)c3cccs3)CC2)c(C)c1 | -10.6%
8 | COc1ccccc1CN(C)C(=O)c1cc(-c2cc(OC)c(OC)c(OC)c2)nc2ccccc12 | 12.9%
9 | CCCCN(CC)c1nc(N)c(C#N)c(CC#N)c1C#N | -24.9%
10 | COc1cccc(-c2cccc(NC(=O)C3CCN(CC4CCOC4)CC3)c2)c1 (centres unmarked) | -53.2%
11 | O=C(CSc1cccc(C(F)(F)F)c1)Nc1cc(S(=O)(=O)N2CCCC2)ccc1Cl | -5.28%
12 | Cc1ccc(Cn2c(C)cc3c(c2=O)C(c2cccs2)C(C#N)=C(N)O3)cc1 (centres unmarked) | 15.8%
13 | CCN(CC)CCNC(=S)NC(=O)c1cn(-c2ccccc2)nc1-c1ccc(OC)cc1 | -27.3%
14 | O=C(N/N=C/c1cccnc1)c1ccc(NC(=O)c2cccc(Cl)c2)cc1 | 15.3%
15 | O=C(c1cc2cc(F)ccc2[nH]1)N(Cc1cccnc1)CC1CCCN(C2CCCCC2)C1 (centres unmarked) | -77.5%
16 | Cc1cc(C)n(-c2cccc(CN(C)Cc3nc(-c4cnccn4)no3)c2)n1 | 10.8%
17 | Cc1nn(C)c(C)c1S(=O)(=O)NC1CCCC1 | -12%
18 | CC(=O)Nc1ccc(NC(=O)CSc2nnc(-c3ccco3)n2Cc2ccco2)cc1 | -1.79%
19 | COCCn1c(SCC(=O)NCc2ccccc2)nnc1-c1ccco1 | 5.7%
20 | CCOc1ccc(S(=O)(=O)n2ccc(C)n2)cc1 | 10.9%
21 | O=C(Nc1cccc(C(=O)N2CCOCC2)c1)c1ccccc1Cl | -17%
22 | Br.COC(=O)c1ccc(CN2CCSC2=N)cc1 | 6.85%
23 | CC(=O)Nc1ccc(S(=O)(=O)Nc2c(C)nn(-c3ccccc3)c2C)cc1 | -7.68%
24 | Cc1ccc(N2CCN(c3ccc(C)cc3)C2c2cccnc2)cc1 | 17.6%
25 | O=C(NC1CCSc2ccccc21)c1ccc(Cl)c(S(=O)(=O)N2CCOCC2)c1 (centres unmarked) | 7.48%
26 | CN1C[C@@H]2C[C@@H](c3cccn3-c3ccccn3)N3CCC[C@@]23C1=O | -43.6%
27 | CC(=O)C1=C(O)C(=O)N(Cc2cccnc2)C1c1ccc(C(C)C)cc1 (centres unmarked) | 17.1%

Row | Compound | hERG current change (%, negative = inhibition) at 10uM
28 | O=C(c1cc(C2CC2)on1)N1CCN(c2ccccc2)CC1 | -14.1%
29 | CCOC(=O)c1sc(=N)n(-c2ccc(OC)cc2)c1C | -4.06%
30 | CC(C)(C)c1ccc(C(=O)Cn2cnnc2C#N)cc1 | 3.7%
31 | COc1ccc(C(=O)N2CCN(c3ncccn3)CC2)cc1[N+](=O)[O-] | -2.35%
32 | c1ccc(Cc2nnc3sc(-c4ccccn4)nn23)cc1 | -6.6%
33 | Cc1ccccc1N(CC(=O)NCC1CCCO1)C(=O)C1(C)CC(=O)N=C2C=CC=CN21 (centres unmarked) | -1.4%
34 | CCOc1ccc(N=C(/C(C(=O)C(=O)N2CCOCC2)=C(\O)c2ccccc2)c2ccccc2)cc1 | 27.7%
35 | COc1ccc(C(=O)Nc2nnc(S(=O)(=O)N3CCCCCC3)s2)cc1OC | -0.855%
36 | CN1CCc2c(sc3c2C(=O)NC(/C=C/c2ccco2)N3)C1 (centres unmarked) | -27.4%
37 | CCCCCn1c(SCC(=O)OCC)nc2cc(C(=O)N3CCC(C(N)=O)CC3)ccc2c1=O | -58.4%
38 | Cc1cc(C(N)=O)c2cc(Br)ccc2n1 | 1.34%
39 | CC(C)c1ccc(S(=O)(=O)N2CCN(C(C)C(=O)N3CCCC3)CC2)cc1 (centres unmarked) | -11.8%
40 | CC1(c2nnc(-c3ccccc3)o2)CC(c2c(Cl)cccc2Cl)=NO1 (centres unmarked) | 23.4%
41 | CC(C)N1CCN(Cc2ccc(OCc3ccccc3)cc2)CC1CCO (centres unmarked) | -51.6%
42 | CCOc1ccccc1NC(=O)CSc1nnc2ccc(-c3cccnc3)nn12 | -25.8%
43 | Cc1nn(C(=O)c2ccco2)c(C)c1CN1C(=O)c2ccccc2C1=O | -12.2%
44 | CNC(=O)c1ccc(NC(=O)c2cc(S(=O)(=O)N3CCOCC3)ccc2N2CCCC2)cc1 | 7.71%
45 | CCOc1ccc(NC(=O)CN2CCN(CC(=O)Nc3ccc4c(c3)OCO4)CC2)cc1 | -76.1%
46 | O=C(Nc1ccccc1F)NC1CCN(Cc2nnnn2Cc2ccc(F)cc2)CC1 | -69.2%
47 | Cc1ccc(-n2c(O)c(C=NC3CCS(=O)(=O)C3)c3ccccc3c2=O)cc1 (centres unmarked) | -3.54%
48 | O=C(c1ccncc1)N1CCN(S(=O)(=O)c2ccc(F)cc2)CC1 | 15.2%
49 | COc1ccc(CC(=O)Nc2c(C(=O)N3CCN(c4ncccn4)CC3)oc3ccccc23)cc1OC | -46.8%
50 | CCCn1c(C(CO)Nc2nc(C)cs2)nc2ccccc21 (centres unmarked) | -5.83%
51 | CC(=O)Oc1ccccc1/C=C/c1ccc2ccccc2[n+]1C.[I-] | 11.3%
52 | Cc1ccnc2nc(C(=O)Nc3ccc4c(c3)OCO4)nn12 | -2.98%
53 | CC(C)c1cc(=O)n2[nH]c(SCc3ccccc3Cl)nc2n1 | 23.7%
